In the assay the test system is Mycobacterium tuberculosis. The experiment in a line: Cornell - Phenotypic assay to identify agents that inhibit growth of Mycobacterium tuberculosis. In kind it is functional. The conditions noted are these: 10 mM as filed; unlikely as a test dose. Set-up: scale not given: direction of the effect not stated beside the values.

The values below come from ChEMBL document CHEMBL3988442, “University of Dundee, Small-Polar-MMV Screening Library” (2021).

Among all 53,000 compounds or so, about 900 (1.7%) showed an effect of 50% or more. The sample holds strong results, similar compounds and a random draw of the others, so the mix is not that of the screen.

In the case of `O=C(Nc1nc2c(s1)CN(C(=O)NCc1cccs1)CC2)C1CC1`, the “Percent Effect” value worked out at 25.74%. As for `COc1cccc(CCC(=O)Nc2ccn(C)n2)c1OC`, the “Percent Effect” value is listed as -2.109%. As to `CC1(C)OC(=O)N(CC(=O)N2CCC(c3ccccc3Cl)C2)C1=O` (stereo not given), the “Percent Effect” value was determined as 25.58%. For `COC(=O)C(NC(=O)C(C)C)c1cc(F)ccc1F` (stereo not given), the “Percent Effect” value came out at 35.55%. On to `COc1cc(CNCc2c(C)nn(CC(C)C)c2N(C)C)ccn1`, for which the “Percent Effect” value is on record as -17.24%. As for `COCCCNCc1cc(O)c2cc(C)cc(C)c2n1`, the “Percent Effect” value is reported as 3.207%.

Consider `COc1cc(NCc2ccc(Cl)cc2)c(-c2nn[nH]n2)cc1OC`, for which the “Percent Effect” value worked out at 107.2%. Consider `COc1ncc(-c2cc(NC3CCCC3)nc3[nH]ccc23)c(OC)n1`, for which the “Percent Effect” value is on record as 89.73%. As for `COc1coc(C(=O)Nc2nc(-c3cccnc3)cs2)cc1=O`, the “Percent Effect” value is recorded as 11.19%.

For `CC(C)n1nccc1CN1Cc2nccn2CC1c1ccccc1` (stereo not given), the “Percent Effect” value stood at 55.64%. Regarding `Cn1cc(CNc2nc3cc(Cl)ccc3n2C)cn1`, the “Percent Effect” value was 16.71%. For `CN(C)C(=O)[C@@H]1CCO[C@@H]2CCN(Cc3ccccc3)C[C@@H]21.O=C(O)C(F)(F)F`, the “Percent Effect” value worked out at 104.8%. The same measure for `CSc1ccc(C)c(C(=O)Nc2c(C(N)=O)n[nH]c2C)c1`: -17.81%; for `CC(C)(C(N)=O)S(=O)(=O)c1ccc(Br)cc1`: 7.461%; for `Cc1ccc(CNS(=O)(=O)CCCC#N)cc1F`: 6.478%. With `Cc1ncsc1CNc1cccc(OCCN2CCCC2)c1`, the “Percent Effect” value is 16.77%. `Cc1cc(NC(=O)c2ccccc2Br)n(C)n1`: the “Percent Effect” value stood at 11.86%. Take `O=C(NCc1ccc(Br)cc1F)C1(O)CCSCC1`: the “Percent Effect” value is recorded as 15.88%. With `CC(=O)NCc1cc2n(n1)CCN(Cc1cccc(Cl)c1Cl)C2`, the “Percent Effect” value worked out at 13.71%. Consider `Cc1cnn(CC2CCCN2C(=O)c2ccc3nnc(C)n3c2)c1` (stereo not given), for which the “Percent Effect” value was 107.3%. For `CC(CCc1ccco1)NC(=O)Nc1cc(C(F)(F)F)c[nH]c1=O` (stereo not given), the “Percent Effect” value came to 102.9%. The same measure for `Cc1ccc(CSc2ncc(Br)c(C(=O)O)n2)cc1`: 1.969%. In the case of `CN(C)S(=O)(=O)N1CCN(c2ccnc(N3CCCCC3)n2)CC1`, the “Percent Effect” value came to 38.93%. `NC(=O)C1CCN(C(=O)NC2CCN(CC3CCCC3)C2)CC1` (stereo not given): the “Percent Effect” value worked out at 21.86%. The same measure for `CCn1nc(C)cc1C(=O)N1C[C@@H]2C[C@@H](c3nnc(C)[nH]3)O[C@@H]2C1`: -8.9%.

For the compound `COc1cccc(CNCc2ccccc2Cl)c1O`, the “Percent Effect” value was -0.8125%. On to `CC(=O)Nc1nc(C2CCN(CC(N)=O)CC2)cs1`, for which the “Percent Effect” value was 1.083%.

`CCCNC(=O)Cn1c(-n2nc(C)cc2C)nc(CCC)cc1=O`: the “Percent Effect” value is on record as 16.57%. On to `Cn1cc(NC(=O)N2CCC(c3ccccc3)CC2)ccc1=O`, for which the “Percent Effect” value is listed as 23.03%. As for `CN(C)C(=O)[C@@H]1CCO[C@@H]2CCN(CCc3ccccc3)C[C@@H]21.O=C(O)C(F)(F)F`, the “Percent Effect” value is given as 4.406%. For `Cc1noc(C(C)N2CCc3[nH]c4ccc(Cl)cc4c3C2)n1` (stereo not given), the “Percent Effect” value is reported as 63.72%.

With `COc1cc(C)c(S(=O)(=O)CC(=O)N(C)C(C)C)cc1OC`, the “Percent Effect” value is on record as 1.501%.

Regarding `O=C(NCc1ccccc1Cn1cncn1)C1CCCC1`, the “Percent Effect” value was 0.5526%. As to `COC(=O)N1CCC(Nc2ccc(Cl)c(C#N)n2)C1` (stereo not given), the “Percent Effect” value is on record as 21.5%. Take `CC1c2ncc(COCC3CC3)n2CCN1C(=O)c1ccnn1C` (stereo not given): the “Percent Effect” value is listed as 18.95%. On to `CC(C)CC(=O)Nc1ccc(Oc2ccsc2C(=O)O)cc1`, for which the “Percent Effect” value is reported as 38.91%. Turning to `CC(C)c1nc(S(=O)(=O)N(C)c2ccc(F)cc2)c[nH]1`, the “Percent Effect” value is reported as 0.9821%. Regarding `CCN(Cc1ccncc1)CC1(O)CCN(C(=O)c2cccc(C)n2)C1` (stereo not given), the “Percent Effect” value is -8.223%. Turning to `Cc1ccc(NC(=O)CNc2cccc3c2CCCC3)c(Br)c1`, the “Percent Effect” value was found to be 51.04%. On to `COc1ccc(OCc2cc(C(=O)N3CC=CC3)n[nH]2)c(Cl)c1`, for which the “Percent Effect” value was 40.41%.

`Cc1cc(CNCc2c(C)n(CC(C)C)c3ccccc23)[nH]n1`: the “Percent Effect” value worked out at 57.75%. Consider `CC(C)C(=O)N1CC[C@H]2N(C)CC[C@@]2(C(=O)N2CCOCC2)CC1.O=C(O)C(F)(F)F`, for which the “Percent Effect” value is reported as -25.99%. As to `O=C(NCCc1c[nH]c2ccc(F)cc12)C1(n2cnnn2)CCCCC1`, the “Percent Effect” value was found to be 65.5%.

`CCn1nccc1C(=O)Nc1nc(C)c(C(C)=O)s1`: the “Percent Effect” value is given as 37.96%. Take `COCCO[C@@H]1CCN(C(=O)c2ccnnc2)[C@H]1Cc1cnn(C)c1`: the “Percent Effect” value came out at 2.018%.

On to `CCN(CC1CCCN(CCc2cccc(OC)c2)C1)C(=O)CCSC` (stereo not given), for which the “Percent Effect” value worked out at -29.92%. For `CCN(CC)C(=O)CN1CCC2(C=Cc3cc(Cl)c(C)cc3O2)CC1`, the “Percent Effect” value worked out at 52.2%. On to `Cc1cccc(CNC(Cc2ccsc2)c2nc(C)c(C)s2)n1.Cl` (stereo not given), for which the “Percent Effect” value amounted to 47.96%.

Regarding `OC1(CN2CCC(Cc3ncccn3)CC2)CCOCC1`, the “Percent Effect” value worked out at -20.94%.

`O=C(O)c1cc(NS(=O)(=O)c2ccccc2F)ccc1N1CCSCC1`: the “Percent Effect” value worked out at -53.64%.
